Experimental data as given in PubChem BioAssay (EPA / NIEHS).
Records with an inconclusive call do not appear. Active and inactive are the calls of the source. Rule for the calls, unless noted: active = hit-call score of the fitted dose curve at least 0.9, where 1 is the maximum; inactive = score below 0.9.

Legend:
[1] = ATG_Sox_CIS: Attagene CIS-FACTORIAL HepG2 Assay for human SRY-box transcription factor (SOX) (AID 2282960); settings: HepG2 Attagene cis-factorial SOX reporter, mRNA; actives raise or lower the signal
Procedure, shortened: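 Measures mRNA induction of a SOX1-associated reporter in HepG2 after 24 h dosing. Fluorescently labelled RT-PCR fragments are separated by capillary electrophoresis, and gain or loss relative to DMSO control is fitted.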

[2] = target: Transcription factor Sp1 (Homo sapiens) (UniProt P08047); test: ATG_Sp1_CIS: Attagene CIS-FACTORIAL HepG2 Assay for human Specificity Protein 1 (Sp1) (AID 2282961); settings: HepG2 Sp1 cis-reporter transcription, actives raise or lower the signal
Procedure, shortened: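 Cells: HepG2, transiently transfected with cis-regulated multiplexed reporters. Exposure: 24 h. Detection: reporter transcripts amplified, fluorescently labeled, restriction-digested and sized by capillary electrophoresis. Analysis: bidirectional fit relative to DMSO.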

[3] = ATG_SREBP_CIS: Attagene CIS-FACTORIAL HepG2 Assay for human Sterol Regulatory Element Binding (SREBP) (AID 2282962); settings: HepG2 Attagene cis-factorial SREBP reporter, mRNA; actives raise or lower the signal
Procedure, shortened: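 Transfected HepG2 (cis-regulated reporter library, endogenous TFs) → compound 24 h → total RNA → oligo(dT) RT → reporter-specific PCR → FAM primer extension, HpaI cut → CE fluorescence. Fit bidirectional vs DMSO.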

[4] = target: Signal transducer and activator of transcription 3 (Homo sapiens) (UniProt P40763); test: ATG_STAT3_CIS: Attagene CIS-FACTORIAL HepG2 Assay for human Signal Transducer and Activator of Transcription 3 (STAT3) (AID 2282963); settings: HepG2, Attagene cis-factorial STAT3 reporter transcription; actives raise or lower the signal
Procedure, shortened: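 HepG2 cells transiently transfected with cis-element-driven multiple reporter transcription units; after 24 h chemical exposure, reporter mRNA measured by RT-PCR, 6-FAM primer-extension labelling, HpaI digestion and capillary electrophoresis. Bidirectional fitting versus DMSO baseline.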

[5] = ATG_TA_CIS: Attagene CIS-FACTORIAL HepG2 Assay for human TA Basal Promoter (AID 2282964); settings: HepG2 Attagene CIS-factorial TA basal promoter reporter; actives raise or lower the signal
Procedure, shortened: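 Background-control readout: TA basal promoter reporter mRNA, fitted in both directions relative to DMSO. Measured by RT-PCR and capillary electrophoresis 24 hours after treating HepG2 human liver cells transiently carrying multiplexed cis-regulated reporter constructs.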

[6] = ATG_TCF_b_cat_CIS: Attagene CIS-FACTORIAL HepG2 Assay for human T-Cell-Factor with beta-catenin (TCF/b-cat) (AID 2282965); settings: HepG2 TCF/beta-catenin cis-reporter transcription, actives raise or lower the signal
Procedure, shortened: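 HepG2 cells transiently transfected with multiple cis-promoter-regulated reporter transcription units, so endogenous transcription factor activity is measured. Reporter mRNA read 24 hours after dosing by RT-PCR, fluorescent labelling and capillary electrophoresis; bidirectional fitting against DMSO.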

[7] = ATG_TAL_CIS: Attagene CIS-FACTORIAL HepG2 Assay for human TAL Basal Promoter (AID 2282966); settings: HepG2 Attagene cis-factorial TAL promoter reporter; actives raise or lower the signal;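 note: background control endpoint measuring basal TAL promoter reporter mRNA not a specific factor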
Procedure, shortened: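 HepG2 cells transiently transfected with multiplexed cis-promoter reporter units, dosed 24 h. Reporter mRNA quantified by RT-PCR, 6-FAM labelling, HpaI digestion and capillary electrophoresis; TAL basal promoter serves as background control, fitted bidirectionally versus DMSO.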

[8] = ATG_TGFb_CIS: Attagene CIS-FACTORIAL HepG2 Assay for human Transforming Growth Factor (TGF) (AID 2282967); settings: HepG2 Attagene CIS TGFb reporter, mRNA transcription; actives raise or lower the signal
Procedure, shortened: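 Endogenous TGFB1-linked transcription factor activity read as reporter mRNA via RT-PCR and capillary electrophoresis, 24 h after dosing transiently transfected HepG2 cells. Gain or loss of signal fitted relative to DMSO.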

[9] = ATG_VDRE_CIS: Attagene CIS-FACTORIAL HepG2 Assay for human Vitamin D Receptor Element (VDRE) (AID 2282968); settings: HepG2 VDRE cis-reporter transcription, actives raise or lower the signal
Procedure, shortened: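 HepG2 cells transiently transfected with cis-element reporter units, dosed 24 h; reporter mRNA measured by RT-PCR, 6-FAM labeling, HpaI digestion and capillary electrophoresis. Activity fitted bidirectionally against DMSO baseline.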

[10] = target: Nuclear receptor subfamily 1 group I member 3 (Homo sapiens) (UniProt Q14994); test: ATG_CAR_TRANS: Attagene TRANS-FACTORIAL HepG2 Assay for human Constitutive Androstane Receptor (CAR) (AID 2282969; active = hit-call score of the fitted dose curve at least 0.9, where 1 is the maximum;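 note: activators raise reporter mRNA above DMSO so AC50 marks induction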); settings: HepG2 Attagene TRANS-FACTORIAL CAR reporter
Procedure, shortened: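 HepG2 cells transiently transfected with multiplexed GAL4-UAS reporter units expressing chimeric NR-Gal4 proteins; compound exposure 24 h. Reporter mRNA measured by RT-PCR, 6-FAM labelling, HpaI digestion and capillary electrophoresis; gain-of-signal fitted against DMSO baseline.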

[11] = target: X-box-binding protein 1 (Homo sapiens) (UniProt P17861); test: ATG_Xbp1_CIS: Attagene CIS-FACTORIAL HepG2 Assay for human X-box Binding Protein 1 (XBP1) (AID 2282972); settings: HepG2 XBP1 cis-element reporter, Attagene multiplex; actives raise or lower the signal
Procedure, shortened: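 HepG2, transient MRTU transfection (cis-promoter driven), 24 h compound exposure. Total RNA → oligo(dT) RT → PCR → 6-FAM labeling → HpaI cut → CE. Bidirectional fit vs DMSO.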

[12] = target: Androgen receptor (Homo sapiens) (UniProt P10275); test: ATG_AR_TRANS: Attagene TRANS-FACTORIAL HepG2 Assay for human Androgen Receptor (AR) (AID 2282973; active = hit-call score of the fitted dose curve at least 0.9, where 1 is the maximum); settings: HepG2 Attagene TRANS-FACTORIAL AR reporter transcription
Procedure, shortened: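 HepG2 cells transiently transfected with AR-Gal4 chimera and GAL4-UAS reporter units; chemical exposure 24 h. Reporter mRNA quantified by RT-PCR with fluorescent labelling and capillary electrophoresis; gain-of-signal fitted against DMSO.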

[13] = ATG_M_19_TRANS: Attagene TRANS-FACTORIAL HepG2 Assay for M19 Transcription Factor (Internal Marker) (AID 2282974; active = hit-call score of the fitted dose curve at least 0.9, where 1 is the maximum); settings: HepG2 Attagene TRANS-FACTORIAL M19 internal marker reporter
Procedure, shortened: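 Reporter mRNA induction was measured in transfected HepG2 cells 24 h after dosing. Endpoint fitted upward relative to DMSO and serves as a background control within the multiplexed TRANS panel.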

[14] = ATG_RORE_CIS: Attagene CIS-FACTORIAL HepG2 Assay for human RAR-related Orphan Receptor Element (RORE) (AID 2282959); settings: HepG2 Attagene cis-factorial RORE reporter, mRNA; actives raise or lower the signal
Procedure, shortened: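 Endogenous factor activity at a cis response element is read as reporter transcript levels in HepG2 cells, 24 h post-dose. Transcripts are quantified by RT-PCR with capillary electrophoresis, and data fitted in both directions against DMSO.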

[15] = ATG_GAL4_TRANS: Attagene TRANS-FACTORIAL HepG2 Assay for GAL4 (Internal Marker) (AID 2282976; active = hit-call score of the fitted dose curve at least 0.9, where 1 is the maximum); settings: HepG2 Attagene TRANS GAL4 internal marker reporter
Procedure, shortened: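 Background-control readout: GAL4-UAS reporter transcript in transiently transfected HepG2 cells after 24 h compound exposure. Measured by RT-PCR, 6-FAM primer extension, HpaI digest and capillary electrophoresis; gain-of-signal fit versus DMSO.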

[16] = target: Estrogen receptor (Homo sapiens) (UniProt P03372); test: ATG_ERa_TRANS: Attagene TRANS-FACTORIAL HepG2 Assay for human Estrogen Receptor alpha (ERa) (AID 2282970; active = hit-call score of the fitted dose curve at least 0.9, where 1 is the maximum); settings: HepG2 Attagene TRANS ERa GAL4 reporter, mRNA
Procedure, shortened: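 HepG2 cells transiently transfected with multiplexed GAL4-UAS reporter units read out chimeric NR-Gal4 activity. After 24 h compound exposure, reporter mRNA was quantified by RT-PCR, 6-FAM labeling, HpaI digestion and capillary electrophoresis, relative to DMSO.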

[17] = target: Steroid hormone receptor ERR1 (Homo sapiens) (UniProt P11474); test: ATG_ERRa_TRANS: Attagene TRANS-FACTORIAL HepG2 Assay for human Estrogen-Related Receptor alpha (ERRa) (AID 2282971; active = hit-call score of the fitted dose curve at least 0.9, where 1 is the maximum); settings: HepG2 Attagene TRANS reporter, ERRa transactivation
Procedure, shortened: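 HepG2 cells transiently transfected with GAL4-UAS reporter units and chimeric NR-Gal4 constructs; after 24 hour compound incubation, reporter mRNA quantified by RT-PCR, fluorescent labelling and capillary electrophoresis, gain of signal versus DMSO.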

[18] = target: Estrogen-related receptor gamma (Homo sapiens) (UniProt P62508); test: ATG_ERRg_TRANS: Attagene TRANS-FACTORIAL HepG2 Assay for human Estrogen-Related Receptor gamma (ERRg) (AID 2282977; active = hit-call score of the fitted dose curve at least 0.9, where 1 is the maximum;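 note: hits increase reporter signal over DMSO so potencies reflect activators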); settings: HepG2 Attagene TRANS reporter, ERRg transactivation
Procedure, shortened: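 HepG2 cells transiently transfected with multiplexed GAL4-UAS reporter units and chimeric NR-Gal4 constructs were exposed to test chemicals for 24 h. Reporter mRNA was measured by RT-PCR, 6-FAM primer extension, HpaI digestion and capillary electrophoresis; gain-of-signal versus DMSO.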

[19] = target: Glucocorticoid receptor (Homo sapiens) (UniProt P04150); test: ATG_GR_TRANS: Attagene TRANS-FACTORIAL HepG2 Assay for human Glucocorticoid Receptor (GR) (AID 2282978; active = hit-call score of the fitted dose curve at least 0.9, where 1 is the maximum;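 note: activators score as hits since higher reporter transcript over DMSO is fitted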); settings: HepG2 Attagene TRANS GR reporter, mRNA transcription
Procedure, shortened: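 Reporter transcript levels, detected by fluorescence after RT-PCR and capillary electrophoresis, served as the endpoint. HepG2 cells bearing transfected GAL4-UAS reporters responsive to NR-GAL4 chimeras were incubated with compound 24 h; DMSO defined baseline.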

Measured: AC50

Chain of Androgen receptor (Homo sapiens) (P10275 whole entry, looked up, the tested form may be a part): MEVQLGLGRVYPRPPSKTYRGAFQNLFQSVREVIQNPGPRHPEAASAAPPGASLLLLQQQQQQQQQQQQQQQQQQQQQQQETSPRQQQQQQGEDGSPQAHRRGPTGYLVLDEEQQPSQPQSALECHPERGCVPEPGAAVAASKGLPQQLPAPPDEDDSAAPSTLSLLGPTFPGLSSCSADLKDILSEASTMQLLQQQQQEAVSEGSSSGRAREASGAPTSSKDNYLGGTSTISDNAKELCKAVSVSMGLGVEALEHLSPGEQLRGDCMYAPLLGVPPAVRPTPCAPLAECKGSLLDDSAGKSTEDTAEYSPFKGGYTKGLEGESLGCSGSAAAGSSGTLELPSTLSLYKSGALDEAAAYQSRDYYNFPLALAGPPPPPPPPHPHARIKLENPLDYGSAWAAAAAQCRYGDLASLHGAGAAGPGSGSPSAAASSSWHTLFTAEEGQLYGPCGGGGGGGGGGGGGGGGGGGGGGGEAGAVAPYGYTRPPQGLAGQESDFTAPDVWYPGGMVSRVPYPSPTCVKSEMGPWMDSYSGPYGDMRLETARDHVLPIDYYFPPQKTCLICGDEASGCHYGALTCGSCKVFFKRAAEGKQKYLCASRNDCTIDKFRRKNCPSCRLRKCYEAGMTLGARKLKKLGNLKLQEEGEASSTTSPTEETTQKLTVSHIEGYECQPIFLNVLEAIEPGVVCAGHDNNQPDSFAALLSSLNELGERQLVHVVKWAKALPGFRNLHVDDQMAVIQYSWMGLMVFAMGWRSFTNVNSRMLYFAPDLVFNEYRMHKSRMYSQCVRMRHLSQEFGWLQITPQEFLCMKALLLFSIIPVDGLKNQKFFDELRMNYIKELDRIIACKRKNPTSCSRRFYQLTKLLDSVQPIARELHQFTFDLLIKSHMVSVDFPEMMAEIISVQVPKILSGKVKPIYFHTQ
Chain of Estrogen receptor (Homo sapiens) (P03372 whole entry, looked up, the tested form may be a part): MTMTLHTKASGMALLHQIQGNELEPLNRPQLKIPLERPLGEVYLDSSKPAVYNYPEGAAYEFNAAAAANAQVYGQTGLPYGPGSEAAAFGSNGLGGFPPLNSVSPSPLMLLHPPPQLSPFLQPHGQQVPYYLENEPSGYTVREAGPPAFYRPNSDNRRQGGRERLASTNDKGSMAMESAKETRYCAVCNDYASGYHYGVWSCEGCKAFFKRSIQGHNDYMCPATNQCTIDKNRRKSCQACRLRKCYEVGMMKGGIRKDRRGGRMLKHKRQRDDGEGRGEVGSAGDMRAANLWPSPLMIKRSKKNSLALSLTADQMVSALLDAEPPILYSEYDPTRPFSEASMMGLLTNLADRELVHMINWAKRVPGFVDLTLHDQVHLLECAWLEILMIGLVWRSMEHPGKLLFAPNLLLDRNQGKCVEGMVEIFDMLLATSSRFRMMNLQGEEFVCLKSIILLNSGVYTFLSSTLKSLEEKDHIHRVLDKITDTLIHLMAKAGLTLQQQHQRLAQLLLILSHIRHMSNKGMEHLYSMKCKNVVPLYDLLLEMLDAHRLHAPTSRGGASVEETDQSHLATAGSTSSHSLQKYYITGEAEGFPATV
Chain of Transcription factor Sp1 (Homo sapiens) (P08047 whole entry, looked up): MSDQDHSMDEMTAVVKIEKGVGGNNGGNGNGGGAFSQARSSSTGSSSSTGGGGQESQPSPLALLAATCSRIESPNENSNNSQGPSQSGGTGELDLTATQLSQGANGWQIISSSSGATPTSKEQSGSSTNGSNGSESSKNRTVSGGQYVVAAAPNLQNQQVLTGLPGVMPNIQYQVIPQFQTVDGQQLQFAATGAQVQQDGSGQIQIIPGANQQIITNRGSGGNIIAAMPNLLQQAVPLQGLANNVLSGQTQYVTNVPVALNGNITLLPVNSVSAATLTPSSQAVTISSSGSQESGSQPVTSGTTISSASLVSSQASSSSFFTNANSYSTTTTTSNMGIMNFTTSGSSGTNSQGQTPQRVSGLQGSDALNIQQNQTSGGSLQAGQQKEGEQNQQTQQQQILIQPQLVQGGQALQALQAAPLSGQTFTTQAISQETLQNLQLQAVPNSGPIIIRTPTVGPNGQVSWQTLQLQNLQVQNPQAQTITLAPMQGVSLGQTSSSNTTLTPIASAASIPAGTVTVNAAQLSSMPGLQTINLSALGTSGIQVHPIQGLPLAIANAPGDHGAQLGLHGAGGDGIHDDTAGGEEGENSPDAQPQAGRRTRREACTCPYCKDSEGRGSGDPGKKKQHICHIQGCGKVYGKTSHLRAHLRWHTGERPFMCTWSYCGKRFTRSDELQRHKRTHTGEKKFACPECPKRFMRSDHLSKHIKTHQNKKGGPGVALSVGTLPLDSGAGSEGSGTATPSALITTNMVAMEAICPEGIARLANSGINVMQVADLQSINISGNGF
Chain of X-box-binding protein 1 (Homo sapiens) (P17861 whole entry, looked up): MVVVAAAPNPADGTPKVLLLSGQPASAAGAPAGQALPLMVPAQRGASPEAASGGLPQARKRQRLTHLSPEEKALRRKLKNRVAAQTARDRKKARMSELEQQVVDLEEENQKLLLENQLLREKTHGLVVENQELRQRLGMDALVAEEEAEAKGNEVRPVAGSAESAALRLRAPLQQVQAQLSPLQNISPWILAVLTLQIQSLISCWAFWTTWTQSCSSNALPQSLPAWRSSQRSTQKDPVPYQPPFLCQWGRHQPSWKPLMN
Chain of Glucocorticoid receptor (Homo sapiens) (P04150 whole entry, looked up, the tested form may be a part): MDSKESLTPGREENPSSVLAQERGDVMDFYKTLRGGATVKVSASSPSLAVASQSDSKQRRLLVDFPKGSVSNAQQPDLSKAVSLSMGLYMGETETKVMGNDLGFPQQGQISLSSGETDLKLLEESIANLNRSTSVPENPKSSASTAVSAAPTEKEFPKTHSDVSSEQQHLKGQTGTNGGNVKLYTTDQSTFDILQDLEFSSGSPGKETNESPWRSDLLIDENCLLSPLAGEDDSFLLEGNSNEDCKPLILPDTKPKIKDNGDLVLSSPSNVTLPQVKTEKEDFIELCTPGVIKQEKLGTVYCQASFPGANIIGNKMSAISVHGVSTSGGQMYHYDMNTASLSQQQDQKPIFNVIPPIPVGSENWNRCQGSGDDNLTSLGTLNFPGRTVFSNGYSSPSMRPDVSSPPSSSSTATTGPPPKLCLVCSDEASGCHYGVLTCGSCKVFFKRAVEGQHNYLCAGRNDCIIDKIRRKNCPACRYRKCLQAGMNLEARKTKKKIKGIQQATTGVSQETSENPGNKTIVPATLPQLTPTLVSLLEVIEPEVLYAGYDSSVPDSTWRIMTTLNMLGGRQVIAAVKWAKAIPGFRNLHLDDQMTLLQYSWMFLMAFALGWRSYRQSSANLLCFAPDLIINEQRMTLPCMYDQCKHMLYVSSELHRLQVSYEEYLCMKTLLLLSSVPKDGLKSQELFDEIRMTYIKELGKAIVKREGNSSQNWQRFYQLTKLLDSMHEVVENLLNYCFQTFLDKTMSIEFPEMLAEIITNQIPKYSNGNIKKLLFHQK
Chain of Signal transducer and activator of transcription 3 (Homo sapiens) (P40763 whole entry, looked up): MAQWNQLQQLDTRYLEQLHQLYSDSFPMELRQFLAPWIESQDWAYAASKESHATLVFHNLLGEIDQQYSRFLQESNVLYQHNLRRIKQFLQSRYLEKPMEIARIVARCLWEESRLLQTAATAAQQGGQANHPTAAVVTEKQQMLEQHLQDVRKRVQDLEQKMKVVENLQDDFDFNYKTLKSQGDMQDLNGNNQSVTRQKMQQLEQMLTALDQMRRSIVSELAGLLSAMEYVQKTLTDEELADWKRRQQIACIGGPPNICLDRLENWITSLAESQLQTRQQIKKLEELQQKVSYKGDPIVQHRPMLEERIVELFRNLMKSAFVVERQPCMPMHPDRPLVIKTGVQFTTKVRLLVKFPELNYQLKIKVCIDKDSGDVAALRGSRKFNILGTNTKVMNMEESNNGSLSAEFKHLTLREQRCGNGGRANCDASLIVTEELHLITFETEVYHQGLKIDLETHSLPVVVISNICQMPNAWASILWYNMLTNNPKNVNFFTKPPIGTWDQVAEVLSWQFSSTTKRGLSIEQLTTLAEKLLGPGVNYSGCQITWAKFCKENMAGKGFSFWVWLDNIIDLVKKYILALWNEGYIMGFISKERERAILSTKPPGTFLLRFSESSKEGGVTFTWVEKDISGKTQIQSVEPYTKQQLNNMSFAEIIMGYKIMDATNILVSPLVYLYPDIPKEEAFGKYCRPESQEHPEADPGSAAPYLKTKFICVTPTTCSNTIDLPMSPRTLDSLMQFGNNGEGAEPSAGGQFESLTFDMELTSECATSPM
Chain of Nuclear receptor subfamily 1 group I member 3 (Homo sapiens) (Q14994 whole entry, looked up, the tested form may be a part): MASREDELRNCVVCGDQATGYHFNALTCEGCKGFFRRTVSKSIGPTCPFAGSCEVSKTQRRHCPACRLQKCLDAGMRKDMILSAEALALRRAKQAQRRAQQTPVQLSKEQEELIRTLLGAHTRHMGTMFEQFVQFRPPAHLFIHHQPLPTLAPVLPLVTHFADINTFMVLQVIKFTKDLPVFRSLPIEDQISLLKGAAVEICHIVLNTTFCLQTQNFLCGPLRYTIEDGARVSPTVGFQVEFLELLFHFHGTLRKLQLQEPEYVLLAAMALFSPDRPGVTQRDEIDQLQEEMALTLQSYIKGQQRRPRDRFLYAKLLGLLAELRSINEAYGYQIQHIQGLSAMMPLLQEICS
Chain of Steroid hormone receptor ERR1 (Homo sapiens) (P11474 whole entry, looked up, the tested form may be a part): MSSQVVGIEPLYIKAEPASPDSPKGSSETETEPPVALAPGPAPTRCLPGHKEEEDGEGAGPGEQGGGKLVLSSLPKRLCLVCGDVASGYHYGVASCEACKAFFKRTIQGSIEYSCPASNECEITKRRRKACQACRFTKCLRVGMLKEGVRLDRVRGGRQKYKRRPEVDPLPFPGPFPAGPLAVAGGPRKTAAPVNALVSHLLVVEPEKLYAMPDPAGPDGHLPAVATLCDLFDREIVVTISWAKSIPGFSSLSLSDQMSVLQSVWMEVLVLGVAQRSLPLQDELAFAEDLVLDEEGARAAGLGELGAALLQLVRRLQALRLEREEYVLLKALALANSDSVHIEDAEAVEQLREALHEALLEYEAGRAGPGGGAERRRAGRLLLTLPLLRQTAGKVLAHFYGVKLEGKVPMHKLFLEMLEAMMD

CC(C)CCCCCCOC(=O)c1ccccc1C(=O)OCCCCCCC(C)C
not listed: [14] | [15] | [16] | [17] | [18] | [19]
inactive: all other assays above

N#Cc1ccccn1
not listed: [8] | [9] | [12] | [13] | [16] | [17] | [18] | [19]
inactive: all other assays above

COP(=S)(OC)Oc1ccc(S(=O)(=O)N(C)C)cc1
active: [9] 38.8 µM
not listed: [7] | [8] | [10] | [15] | [19]
inactive: all other assays above

O=C(O)C(F)(F)C(F)(F)C(F)(F)C(F)(F)C(F)(F)C(F)(F)F
not listed: [8] | [10] | [12] | [16] | [17] | [18] | [19]
inactive: all other assays above

Nc1cccc2ccccc12
active: [3] 170 µM
not listed: [9] | [10] | [12] | [15] | [17] | [18] | [19]
inactive: all other assays above

Nc1ccc(Cl)cc1C(=O)c1ccccc1
active: [14] 15 µM | [5] 21.8 µM | [6] 39.6 µM | [9] 16.6 µM | [16] 3.63 µM
not listed: [8] | [10] | [12] | [18]
inactive: all other assays above

CC(C)OC(=O)Nc1ccccc1
not listed: [8] | [10] | [12] | [13] | [15] | [16] | [17] | [19]
inactive: all other assays above

CNC
not listed: [8] | [10] | [12] | [17] | [18]
inactive: all other assays above

Clc1ccc(COC(Cn2ccnc2)c2ccc(Cl)cc2Cl)cc1 (centres undefined)
not listed: [7] | [9] | [13] | [14] | [15] | [17] | [18]
inactive: all other assays above
